This is a sample that favours compounds with a hit; in the whole collection about 4.2% have one here.
FBA Mtb inh = Mtb FBA enzyme inhibitors, primary screen, biochemical, fluorescence, strain H37Rv; purified M. tuberculosis FBA, fluorescence read-out; inhibition, % at 1 µM; 2.3% of 360,000 active; in the data active = inhibition above about 27%
Target sequence (P9WQA3 whole entry, looked up): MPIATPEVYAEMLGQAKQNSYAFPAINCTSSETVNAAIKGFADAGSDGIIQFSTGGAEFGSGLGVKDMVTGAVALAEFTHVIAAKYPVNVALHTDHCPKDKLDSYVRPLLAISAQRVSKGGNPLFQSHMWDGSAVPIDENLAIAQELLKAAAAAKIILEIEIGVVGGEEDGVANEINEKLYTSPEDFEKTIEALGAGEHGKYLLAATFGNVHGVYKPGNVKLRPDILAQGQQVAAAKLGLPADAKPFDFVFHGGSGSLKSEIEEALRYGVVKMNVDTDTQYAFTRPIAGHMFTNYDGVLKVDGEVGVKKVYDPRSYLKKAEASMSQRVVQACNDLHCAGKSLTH
GDH-TPI counter = GDH-TPI coupling enzyme inhibitors, primary screen, artefact control for M. tuberculosis FBA inhibitor project, biochemical, absorbance, full deck; 1.2% of 360,000 active; GDH-TPI coupled enzyme counterscreen, NADH absorbance; inhibition, % at 4.8 µM; AID 588335, 2011
CCHF vOTU inh-1 = CCHFV vOTU protease inhibitors, primary screen, biochemical, Pep-AMC substrate, fluorescence; Crimean-Congo hemorrhagic fever virus L polyprotein viral ovarian tumor (vOTU) protease …; 0.55% of 370,000 active; inhibition, % at 11.5 µM
RecA splice inh = Mtb RecA intein splicing inhibitors, primary screen, biochemical, fluorescence, HTS; Protein RecA (Mycobacterium tuberculosis (strain ATCC 25618 / H37Rv)), P9WHJ3; cell-free RecA intein splicing; inhibition, % (no concentration beside the values); 0.75% of 290,000 active; in the data active = inhibition above about 30%
CCHF vOTU inh-2 = CCHFV vOTU protease inhibitors, confirmation, biochemical, Pep-AMC substrate, fluorescence; shares compounds with CCHF vOTU inh-1; Recombinant CCHFV vOTU; inhibition, % at 11.5 µM; 17% of 1,900 active
A number is an active result; n = inactive; x = no result shown; ! = repeats disagree. Rule as the data show it, unless noted: active = inhibition above about 30%; inactive = the rest.

SMILES | FBA Mtb inh | GDH-TPI counter | CCHF vOTU inh-1 | RecA splice inh | CCHF vOTU inh-2
C=CCC[C@H](Cc1ccc(F)cc1)C(=O)OC[C@@H](Cc1c[nH]c2ccccc12)NC(=O)[C@@H](CC=C)CC(=O)N[C@@H](CO)Cc1ccccc1 | n | n | 31.8 | x | n
CC(C)Oc1ccc(CN2CCC2(C)C(=O)Nc2ccc3c(c2)OCO3)cc1 (stereo not given) | n | n | 34.2 | x | n
C=CCn1c(=O)c2ccccc2n2c(SCC(=O)NC)nnc12 | n | n | n | n | x
CCOc1cc(/C=N/Nc2nnc(C)n2N)ccc1O | n | n | 116.7 | n | n
C=CC[C@@H](CC(=O)N(CCO)Cc1ccccc1)C(=O)N[C@@H](COC(=O)[C@H](CC=C)CC(=O)OC(C)(C)C)Cc1c[nH]c2ccccc12 | n | n | 38.5 | x | n
Cc1ccc(S(=O)c2ccc([N+](=O)[O-])c3nonc23)cc1 (stereo not given) | n | n | 31.6 | x | n
COc1ccc(OC)c2c1cc(C(=O)N[C@H](C(=O)N1CCC(C(=O)O)CC1)C(C)C)n2C | n | n | 35.7 | n | n
CC1(C(=O)NS(=O)(=O)C2CC2)CCCN(C(=O)COCc2ccccc2)C1 (stereo not given) | n | n | n | x | x
COC(=O)[C@]12C[C@H](CC(=O)N3CCOCC3)C(=O)N(CCC3=CCCCC3)C1=C[C@H](C(C)(C)C)O[C@@H]2C | x | x | 30 | x | n
CCOc1ccc(/C=C/C(=O)Nc2ccccc2C(F)(F)F)cc1 | n | n | 29.6 | n | n
CCCc1c(C)[nH]c2nc3ccccc3n2c1=O | n | n | n | n | x
Fc1cccc(-c2cncc(N3CCN(CCN4CCCC4)CC3)n2)c1 | n | n | n | x | x
CC(=O)NCC1(O)CCCC(C)C1 (stereo not given) | n | n | n | n | x
CCCCCCSc1cc(-c2nc3cnccn3c2NCc2ccccc2)ccc1OC | n | n | x | n | x
OC(c1ccccc1)(c1ccccc1)C1CCN(CCCOc2ccc(Br)cc2)CC1 | x | x | n | x | x
CC1(CC(=O)N/N=C/c2ccc(-c3cccc(C(F)(F)F)c3)o2)OCCO1 | n | 37 | 35 | n | n
COc1ccccc1S(=O)(=O)N(C)C[C@@H]1OCc2cnnn2CCCC(=O)N([C@H](C)CO)C[C@@H]1C | n | n | n | x | x
COc1cc(/C=N/NC2=NCCCCC2)ccc1O | n | n | n | n | x
CN(Cc1cccc2cnccc12)C(=O)CCc1nnc(CCc2ccccc2)o1 | n | n | n | n | x
COc1ccc(C)cc1-n1cnc2sc(C)c(C)c2c1=O | n | n | 30.1 | x | n
COc1cc(/C=N/NC(=O)c2ccncc2)ccc1OC(C)=O | n | n | n | n | x
CCCc1cc(=O)n2[nH]c(SCc3ccc(Cl)cc3)nc2n1 | n | n | n | n | x
C[n+]1c(-c2ccccc2)c2cc(N)ccc2c2ccc(N)cc21 | n | n | 105 | n | 77
C[n+]1c(-c2ccccc2)sc([S-])c1-c1ccccc1 | n | n | n | n | x
CCCCCOc1ccc(/C=C/c2c([N+](=O)[O-])c(=O)n(C)c(=O)n2C)cc1 | n | n | n | n | x
SMILES | FBA Mtb inh | GDH-TPI counter | CCHF vOTU inh-1 | RecA splice inh | CCHF vOTU inh-2
CN(C)c1ccc(C=c2c3ccccc3n3c2cc(-c2ccccc2)[n+]3C)cc1 | n | n | 48 | x | n
Nc1cc(C(=O)OCC(=O)NNC(=O)c2ccccc2)ccc1Cl | n | n | n | n | x
COc1cc(Nc2ccccc2Cl)c([N+](=O)[O-])nc1[N+](=O)[O-] | n | n | 31.2 | n | n
COC(=O)[C@]12C[C@H](CC(=O)N3CCCCC3)C(=O)N(CCc3ccc(OC)c(OC)c3)C1=C[C@H](C1CCCC1)O[C@@H]2C | x | x | n | x | x
COc1cc(NC(=O)C(C)Oc2ccccc2)c(OC)cc1NC(=O)c1ccccc1 (stereo not given) | n | n | x | n | x
COc1ccc(NC(=O)C2CCN(S(=O)(=O)c3ccc4c(c3)NC(=O)CO4)CC2)cc1 | n | n | n | n | x
Cc1[nH][nH]c(=O)c1C(c1c(C)[nH][nH]c1=O)c1cn(Cc2cccc3ccccc23)c2ccccc12 | n | n | 48.0 | x | n
Nn1cnnc1N/N=C/c1cc(Br)cc(Br)c1O | n | n | 104 | n | n
COC(=O)c1ccc(CN(C(=O)N2CCN(C)CC2)S(=O)(=O)c2ccc(C)cc2)cc1 | n | n | 44.8 | n | n
CN(/N=C/C=C/c1ccccc1)c1cc(=O)n(C)c(=O)[nH]1 | n | 73 | 32 | n | n
CCCc1cc(=O)oc2cc(C)cc(OCC(=O)NC3CCN(Cc4ccccc4)CC3)c12 | n | n | n | n | x
COc1cccc(/C(C)=N/Nc2ccc(S(=O)(=O)N3CCCCC3)cn2)c1 | n | n | n | x | x
CCN(CC)S(=O)(=O)c1cccc(C(=O)NNC(=O)c2ccc3[nH]c(=O)c(=O)[nH]c3c2)c1 | n | n | n | n | x
C=CC[C@@H](CC(=O)N(CCO)Cc1ccccc1)C(=O)NC[C@H](OC(=O)[C@@H](CC=C)CC(=O)OC(C)(C)C)c1ccccc1 | n | n | 36.8 | x | n
C[C@@H](NC(=O)c1nc[nH]c1C(=O)N[C@@H](CCCCNC(=O)OC(C)(C)C)C(=O)OC(C)(C)C)c1ccccc1 | n | n | 34.7 | n | n
COCCNc1nc(Nc2ccc(C#N)cc2)c2sccc2n1 | n | n | n | x | x
COc1ccc(OC)c(S(=O)(=O)Nc2ccc(O)c3ccccc23)c1 | n | n | 66 | x | n
CCOC(=O)C1CCN(C2=C(NS(=O)(=O)c3ccc(Br)cc3)C(=O)c3ccccc3C2=O)CC1 | n | n | 44.8 | n | n
CC(=O)[C@@H]1[C@@H](C(=O)c2ccccc2)[C@]2(C(=O)Nc3ccccc32)[C@H]2C=Cc3cc(F)ccc3N12 | n | n | n | n | x
O=C(NCc1ccco1)C1CCN(S(=O)(=O)c2ccccc2C(F)(F)F)CC1 | n | n | 31 | x | n
CC1(Cc2ccc(C(F)(F)F)o2)C(=O)Nc2ccc(-c3cccc(C(F)(F)F)c3)cc21 (stereo not given) | n | n | 36 | x | n
NC(=O)c1cc([N+](=O)[O-])ccc1NCc1ccc(O)cc1 | n | n | n | x | x
O=C1c2cccc(Cl)c2C(=O)c2c1cccc2N1CCCC1 | n | n | 71 | n | n
Cc1c(OCC(=O)NCc2cccnc2)ccc2c3c(c(=O)oc12)CCC3 | n | n | n | n | x
NC1=C(Cl)C(=O)c2ccc(S(N)(=O)=O)cc2C1=O | n | n | 103 | x | 99
SMILES | FBA Mtb inh | GDH-TPI counter | CCHF vOTU inh-1 | RecA splice inh | CCHF vOTU inh-2
CCS(=O)(=O)C1=NN2C(=N)/C(=C\c3ccc(OS(=O)(=O)c4ccccc4)c(OC)c3)C(=O)N=C2S1 | x | x | x | n | x
CC(C)C[C@H](NC(=O)c1[nH]cnc1C(=O)Nc1ccccc1)C(=O)OC(C)(C)C | n | n | 29.5 | n | n
Oc1ccc(NCc2cccs2)cc1 | n | n | 88 | n | n
Cc1c(OCC(=O)N[C@@H](Cc2ccccc2)C(=O)O)ccc2c3c(c(=O)oc12)CCC3 | n | n | n | n | x
COc1cc(/C=N/n2c(C3CCCCC3)n[nH]c2=S)ccc1O | n | n | 31.3 | n | n
O=c1[nH]c(SCc2ccccc2F)nc2ccccc12 | n | n | n | n | x

High-throughput results (PubChem)
